# Screening results: PubChem BioAssay, National Center for Advancing Translational Sciences (NCATS)
# Sfp inh – Sfp phosphopantetheinyl transferase inhibition; Q9F4F7; Biochemical Sfp PPTase activity, qHTS; Potency, µM, for the others: largest response in the series, negative = inhibition, hits mostly inhibitors; actives 3.5% (n = 310,000); AID 1490;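 further: the enzyme is Sfp with the accession as filed and its product quenches rhodamine fluorescence; potency means the concentration at half of the fitted maximal effect; 0% = enzyme reaction without inhibitor and -100% = no enzyme wells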
#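 Fluorescence-quenching assay with 15 nM Sfp, 5 uM rhodamine-CoA and 12.5 uM BHQ-2-labelled ybbR peptide in pH 7.6 Hepes/MgCl2 buffer. Enzyme was pre-incubated with compound for 15 min at room temperature. Rate was taken from the 30-min fluorescence change (525/598 nm).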
# Tau fluor counter – counter-screen for tau fibril formation inhibitors; tau K18 P301L Alexa594 fluorescence, heparin fibrillization; Potency, µM (titrated, usually from 57.7 µM), for inactives: at the top dose activity change, negative = decrease; actives 0.93% (n = 280,000); AID 1463; further: potency means the concentration at half of the fitted maximal effect; nearly all actives have a fitted effect of over 55% in size
#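 Human tau K18 P301L (15 uM unlabeled, 0.24 uM Alexa 594-labeled) in 100 mM sodium acetate pH 7 with 20 uM heparin, 6 hr at 37 C. ThT 30 uM added, 1 hr ambient; Alexa 594 FP and total fluorescence read at 555/632 nm.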
# Tau fibril FP – inhibitors of human tau fibril formation | P10636 | K18 P301L tau heparin fibrillization, Alexa594 FP, 6 h | Potency, µM (series often up to 57.7 µM), without a hit: top-dose activity, negative = inhibition, actives largely listed as inhibitors | actives 0.39% (n = 280,000) | AID 1468; further: potency means the concentration at half of the fitted maximal effect; nearly all actives have a fitted effect of over 55% in size
# Target sequence (P10636 561-689 P618L limits assumed): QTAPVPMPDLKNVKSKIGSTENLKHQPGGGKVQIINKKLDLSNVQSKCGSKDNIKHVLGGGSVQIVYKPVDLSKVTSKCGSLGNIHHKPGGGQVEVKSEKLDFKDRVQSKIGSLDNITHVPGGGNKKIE
#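 Compound effects on tau fibrillization are measured by Alexa 594 fluorescence polarization (ex 555, em 632 nm). K18 P301L tau is used at 15 uM with 0.24 uM labeled tracer, and 20 uM heparin induces aggregation over 6 hr at 37 C.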
# Coupling enz – counter-screen for Giardia aldolase inhibitors: coupling enzyme system; coupling enzyme system counterscreen, AmpLite Red fluorescence; AID 2472; actives 0.67% (n = 290,000); activity change, negative = inhibition, % at 58.2 µM, hits read low; in the data active means activity change below about -30%
#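 Activity here indicates interference with the coupling reaction, not aldolase inhibition. Compounds at 57.5 uM final met coupling enzymes for 10 min at RT; substrate and AmpLite Red detection followed, with a 525/598 nm fluorescence read after 20 min.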
# Tau fibril ThT – tau fibrillization inhibition (ThT binding); P10636; recombinant tau K18 P301L (four-repeat tau fragment), heparin-induced fibrillization, ThT fluorescence; Potency, µM (series often up to 57.4 µM), for the others: at the top dose activity, negative = inhibition, actives largely listed as inhibitors; actives 2.1% (n = 270,000); AID 1460; further: potency means the concentration at half of the fitted maximal effect; nearly all actives have a fitted effect of over 55% in size
#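 Tau K18 P301L fragment (15 uM unlabeled plus 0.24 uM Alexa 594-labeled) in 100 mM sodium acetate pH 7 with compound, fibrillization induced by 20 uM heparin for 6 hr at 37 C. Thioflavin T (30 uM) added, fluorescence read after 1 hr (ex 450, em 510 nm).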
# JMJD2E inh – blocks human JMJD2E demethylase activity; B2RXH2; JMJD2E catalytic domain, FDH-coupled NADH fluorescence (FDH is formaldehyde dehydrogenase); AID 2147; Potency, µM (top dose mostly 57.1 µM), for the others: top-dose activity change, negative = inhibition, most hits filed as inhibitors; actives 1.6% (n = 230,000); active means well fitted inhibition curve with a large enough effect, not every such curve was filed as active; inconclusive means small, poorly fitted or top-dose-only effect, or another doubt; inactive means no such curve, though single readings can be large or run the other way;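 further: potency means the concentration at half of the fitted maximal effect; 0% = wells with enzyme and -100% = buffer wells without enzyme; nearly all actives have a fitted effect of over 50% in size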
# Target sequence (B2RXH2 1-337 limits assumed): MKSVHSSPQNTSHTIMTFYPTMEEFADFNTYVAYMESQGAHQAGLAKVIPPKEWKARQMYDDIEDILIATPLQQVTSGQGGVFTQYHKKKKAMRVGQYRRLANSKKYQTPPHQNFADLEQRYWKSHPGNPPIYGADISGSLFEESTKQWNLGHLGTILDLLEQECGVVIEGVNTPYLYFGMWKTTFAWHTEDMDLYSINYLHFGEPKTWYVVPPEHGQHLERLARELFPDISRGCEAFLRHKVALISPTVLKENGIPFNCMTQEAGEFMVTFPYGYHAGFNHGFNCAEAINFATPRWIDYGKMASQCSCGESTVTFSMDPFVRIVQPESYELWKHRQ
# * marks the source's active call; other numbers are inactive results; u = inconclusive; x = not tested or not shown; [ ] = remark or other dose. An excerpt weighted towards active compounds, which were near 5.3% of everything screened. Unless noted, the call rests on the fitted dose curve; in most records, active means well fitted curve in the direction sought with a large enough effect; inconclusive means small, poorly fitted or top-dose-only effect, or another doubt; inactive means no such curve, though single readings can be large; an effect the other way counts as inactive or inconclusive. Unless noted, on the % scale 0 is the no-effect control and ±100 the full control effect.
SMILES,Sfp inh,Tau fluor counter,Tau fibril FP,Coupling enz,Tau fibril ThT,JMJD2E inh
NC(=O)c1sc2nc(N3CCOCC3)c3c(c2c1N)CCCC3,44.7µM*,-24.0%,8.2%,0.4,-25.8%,u
COc1ccc(/C=C2\Sc3ccc(C(=O)N4CCOCC4)cc3N(C)C2=O)cc1,3.6%,x,x,-0.8,x,x
CCCOc1ccc(/C=C2/C(=O)ON=C2C)cc1Cl,50.1µM*,x,x,-1.8,x,x
COc1ccc(C(C)(C)C)cc1NC(=O)Nc1ccc2c(c1)OCO2,3.2%,14.1µM*[quencher],u,0.3,u,-1.8%
O=C(N/N=C/c1cc([N+](=O)[O-])ccc1O)C1C2CCCCC21 (centres undefined),24.6%,-14.0%,12.3%,-1.3,u,u
Cc1ccc(C2/C(=C(\O)c3ccc4c(c3)OCCO4)C(=O)C(=O)N2CCCN(C)C)o1 (centres undefined),-9.7%,3.3%,-1.0%,4.6,4.3%,-1.7%
Oc1ccc(/C=N/N=C(c2ccccc2)c2ccccc2)c(O)c1O,2.82µM*,12.6µM*[quencher],u,-17.1,8.91µM*,14.1µM*
COC(=O)c1nc(N)sc1-c1ccc(Cl)c(Cl)c1,8.5%,-25.6%,-6.5%,-4.7,-8.9%,u
CC1(C)OC(=O)C(=Cc2ccc(-c3ccc(S(N)(=O)=O)cc3)o2)C(=O)O1,56.2µM*,1.8%,7.2%,1.7,-10.6%,u
COc1cc(/C=N/NC(=O)C(Cc2c[nH]c3ccccc23)NC(=O)OCc2ccccc2)cc([N+](=O)[O-])c1O (centres undefined),-12.4%,u,u,0.1,12.6µM*,u
O=c1c2ccccc2nc(COc2ccccc2)n1/N=C/c1ccc(O)c(O)c1,-1.0%,u,8.1%,-7.0,x,u
COc1ccc(-c2nc3cnc(OC)nc3n(C[C@H]3CCCO3)c2=O)cc1,16.5%,x,x,-4.0,x,x
O=[N+]([O-])c1ccc(Oc2cccc3cccnc23)c([N+](=O)[O-])c1,u,15.8µM*[quencher],-6.9%,-42.3*,8.91µM*,4.0%
COC(=O)C1=C(C)N(Cc2ccccc2)C(=NCC2CC2)N[C@H]1c1ccc(Br)cc1,56.2µM*,x,x,-0.6,x,x
COc1ccc(NS(=O)(=O)c2ccc3c(c2)Cc2ccccc2-3)cn1,70.8µM*,u,-8.8%,-4.5,-7.0%,-11.1%
NC(=S)NNc1c(F)c(F)c(F)c(F)c1F,39.8µM*,-2.7%,-8.6%,-3.0,-7.5%,2.5%
CCN1CCN(c2ccc(N=Cc3ccc(O)cc3O)cc2)CC1,-1.6%,u,u,-4.2,15.8µM*,14.1µM*
Cc1ccc(S(=O)(=O)N2CCN(CC(=O)N/N=C\c3ccc(O)c(O)c3)CC2)cc1,u,u,-3.1%,-6.2,x,15.8µM*
O=C(N/N=C/c1ccc(-c2ccccc2[N+](=O)[O-])o1)[C@H]1C[C@@H]1c1ccccc1,25.1µM*,u,u,-43.8*,4.47µM*,10.7%
Cc1ccc(C(=O)Oc2oc(-c3ccco3)nc2C=Nc2ccc(Cl)cc2)cc1,u,-6.3%,-15.4%,-2.8,u,-3.8%
CCOC(=O)c1ccc(NC(=O)COc2ccccc2CNCCc2ccccc2)cc1,50.1µM*,u,8.7%,6.4,u,-12.9%
CC1=NN(c2ccccc2)C(=O)/C1=C/c1cn(C)c2ccccc12,-10.7%,u,7.9%,-2.4,2.82µM*,-8.4%
O=[N+]([O-])c1ccc(S(=O)(=O)N2CCSC2c2ccco2)cc1 (centres undefined),39.8µM*,-17.6%,-8.6%,-8.4,u,-1.2%
CCOC(=O)c1c(CC(C)C)csc1N,1.7%,-8.8%,4.9%,-1.4,5.7%,-4.5%
CCn1ccc2cc(S(=O)(=O)N3CCC(C(=O)NCc4ccc(OC)cc4)CC3)ccc21,x,-12.1%,8.4%,x,3.0%,x
COc1ccc(-n2cc(C(=O)Oc3cc(C)cc(C)c3)c3ccccc3c2=O)cc1,x,-3.9%,-2.0%,x,0.2%,x
CCN1C(=O)C=CC1=O,x,4.8%,u,x,-2.4%,4.8%
